# Unmarked numbers belong to inactive results. Records with an inconclusive call do not appear. Where a call stands in place of a potency, no number is given. Activity calls are given as the source filed them. The call rests on the fitted dose curve; in most records, active means well fitted activation curve with a large enough effect in the repeat runs; inconclusive means weak or mixed curves; inactive means flat fitted curve, though single readings scatter.
# Test: A CellTox Green Cytotoxicity Assay to monitor cytotoxicity in HepG2 cells - 0 hour (AID 1224882); further: nearly all actives have a fitted effect of over 35% in size
# Conditions: CellTox Green fluorescence; series mostly up to 76.8 µM
# Method in brief: (§1)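 HepG2, 600 cells/well premixed w/ CellTox Green; 5 h settle, 37 C/5% CO2; pintool cpd add (DMSO); 37 C, 40 h; fluorescence read at 0, 8, 16, 24, 32, 40 h.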
SMILES,Potency,cytotoxicity
C=CC(=O)OCCCCCCCCCC,inactive,–
O=C(O)c1ccc2c(c1)nc(C(=O)NC1CCN(C3CC3)CC1)n2Cc1cc(-c2ccc(Cl)s2)on1,–,-4.38% [at 15.8 µM]
CC(COc1ccccc1)NC(C)C(O)c1ccc(O)cc1 (configuration not stated),inactive,–
Clc1nc2ccccc2nc1Cl,inactive,–
CCCCCCCCCCCC(=O)OCC,inactive,–
CCCN(C1CCN(C(=O)C2CCNCC2)CC1)[C@@H]1CCc2ccc(OC)cc2C1,inactive,–
CCCOC(C)=O,inactive,–
Cc1c(-c2cccnc2)c2ccccc2n1CCCCC(=O)O,inactive,–
CCC(=O)O[C@@H]1C[C@H]2CC[C@]1(C)C2(C)C,inactive,–
O=[N+]([O-])c1cccc(I)c1,inactive,–
O=C(O)c1c2ccccc2cc2ccccc12,inactive,–
O=C(O)c1cccnc1Nc1cccc(C(F)(F)F)c1,inactive,–
Cc1ccc2ccccc2c1[N+](=O)[O-],inactive,–
O=c1c2ccccc2oc2ccccc12,inactive,–
CC(=O)c1ccc(Cl)c(Cl)c1Cl,inactive,–
CCc1cnc(C(=O)O)c(C(=O)O)c1,inactive,–
C=CC(O)CCCCC (configuration not stated),inactive,–
COc1cccc([C@H](O)C2CCN(CCc3ccc(F)cc3)CC2)c1OC,inactive,–
Cc1nc2sccn2c(=O)c1CCN1CCC(=C(c2ccc(F)cc2)c2ccc(F)cc2)CC1,inactive,–
C=C(C)C(=O)OCCCCCCCCCCOC(=O)C(=C)C,inactive,–

SMILES,Potency,cytotoxicity
C=CC(=O)NC(C)(C)C,inactive,–
COc1ccc(C(=O)Nc2ccccc2)cc1[N+](=O)[O-],inactive,–
Sc1nc(S)nc(S)n1,inactive,–
CCCc1ccc(OC)cc1,inactive,–
CC(C)CC(C)(C)C,inactive,–
CC1=C(C)C(=O)C(CCCCC#CCCCC#CCO)=C(C)C1=O,inactive,–
C(/C=C/C=C/Nc1ccccc1)=Nc1ccccc1,inactive,–
OCC(O)c1ccccc1 (configuration not stated),inactive,–
CO[C@@H]1[C@@H](O[C@@H]2O[C@H](C)[C@@H](O[C@H]3C[C@@](C)(O)[C@@H](O)[C@H](C)O3)[C@H](N(C)C)[C@H]2O)[C@@H](CC=O)C[C@@H](C)[C@@H](O[C@@H]2CC[C@H](N(C)C)[C@@H](C)O2)/C=C/C=C/C[C@@H](C)OC(=O)C[C@H]1OC(C)=O,inactive,–
O=C1c2ccccc2C(=O)C1c1ccc2ccccc2n1,inactive,–
CC(=O)Nc1ccccc1O,inactive,–
O=C(OCCN1CCOCC1)c1cccnc1Nc1cccc(C(F)(F)F)c1,inactive,–
Oc1ccc(Oc2ccccc2)cc1,inactive,–
C=C[Si](OCC)(OCC)OCC,inactive,–
O=[N+]([O-])c1ccccc1CCO,inactive,–
O=C(Cl)c1cc(Cl)cc(Cl)c1,inactive,–
CCC1=C(C)CN(C(=O)NCCc2ccc(S(=O)(=O)NC(=O)NC3CCC(C)CC3)cc2)C1=O (configuration not stated),inactive,–
CCCCCC1CCC(=O)O1 (configuration not stated),inactive,–
CCOc1cc(OCC)c(C(C)=O)cc1OCC,inactive,–

# Test: A CellTox Green Cytotoxicity Assay to monitor cytotoxicity in HepG2 cells - 32 hour (AID 1224883); further: nearly all actives have a fitted effect of over 50% in size; further: potency means the concentration at half of the fitted maximal effect
# Conditions: CellTox Green fluorescence; series mostly up to 76.8 µM
# Method in brief: as §1
SMILES,cytotoxicity increase,Potency
O=C(O)c1ccc2c(c1)nc(C(=O)NC1CCN(C3CC3)CC1)n2Cc1cc(-c2ccc(Cl)s2)on1,-6.61% [at 15.8 µM],–
CC(COc1ccccc1)NC(C)C(O)c1ccc(O)cc1 (configuration not stated),–,inactive
Clc1nc2ccccc2nc1Cl,–,inactive
CCCCCCCCCCCC(=O)OCC,–,inactive
CCCOC(C)=O,–,inactive
Cc1c(-c2cccnc2)c2ccccc2n1CCCCC(=O)O,–,inactive
O=[N+]([O-])c1cccc(I)c1,–,inactive
O=C(O)c1c2ccccc2cc2ccccc12,–,inactive
O=C(O)c1cccnc1Nc1cccc(C(F)(F)F)c1,–,inactive
Cc1ccc2ccccc2c1[N+](=O)[O-],–,inactive
O=c1c2ccccc2oc2ccccc12,–,inactive
CC(=O)c1ccc(Cl)c(Cl)c1Cl,–,inactive
CCc1cnc(C(=O)O)c(C(=O)O)c1,–,inactive
C=CC(O)CCCCC (configuration not stated),–,inactive
COc1cccc([C@H](O)C2CCN(CCc3ccc(F)cc3)CC2)c1OC,–,inactive
Cc1nc2sccn2c(=O)c1CCN1CCC(=C(c2ccc(F)cc2)c2ccc(F)cc2)CC1,–,inactive
C=C(C)C(=O)OCCCCCCCCCCOC(=O)C(=C)C,–,inactive

SMILES,cytotoxicity increase,Potency
C=CC(=O)NC(C)(C)C,–,inactive
COc1ccc(C(=O)Nc2ccccc2)cc1[N+](=O)[O-],–,inactive
Sc1nc(S)nc(S)n1,–,inactive
CCCc1ccc(OC)cc1,–,inactive
CC(C)CC(C)(C)C,–,inactive
CC1=C(C)C(=O)C(CCCCC#CCCCC#CCO)=C(C)C1=O,–,inactive
OCC(O)c1ccccc1 (configuration not stated),–,inactive
CO[C@@H]1[C@@H](O[C@@H]2O[C@H](C)[C@@H](O[C@H]3C[C@@](C)(O)[C@@H](O)[C@H](C)O3)[C@H](N(C)C)[C@H]2O)[C@@H](CC=O)C[C@@H](C)[C@@H](O[C@@H]2CC[C@H](N(C)C)[C@@H](C)O2)/C=C/C=C/C[C@@H](C)OC(=O)C[C@H]1OC(C)=O,–,inactive
O=C1c2ccccc2C(=O)C1c1ccc2ccccc2n1,–,inactive
CC(=O)Nc1ccccc1O,–,inactive
O=C(OCCN1CCOCC1)c1cccnc1Nc1cccc(C(F)(F)F)c1,–,inactive
Oc1ccc(Oc2ccccc2)cc1,–,36.9 µM (active)
O=C(Cl)c1cc(Cl)cc(Cl)c1,–,inactive
CCC1=C(C)CN(C(=O)NCCc2ccc(S(=O)(=O)NC(=O)NC3CCC(C)CC3)cc2)C1=O (configuration not stated),–,inactive
CCCCCC1CCC(=O)O1 (configuration not stated),–,inactive
CCOc1cc(OCC)c(C(C)=O)cc1OCC,–,inactive
